{"source": "PubChem BioAssay", "note": "The source made the active and inactive calls. The rule behind the calls is not given here.", "data": [{"system": "Aerobactin synthetase IucA (Klebsiella pneumoniae hvKP1)", "assay": "Biochemical IucA enzyme inhibition primary screen of the Spectrum library (AID 1346200);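 note: 100% = wells without compound and 0% = wells lacking enzyme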", "details": "malachite green pyrophosphate, A620, at 8 µM, hits give low values", "values": [{"smiles": "COc1ccc2cc(CCC(C)=O)ccc2c1", "activity remaining": "99.8% (inactive)"}, {"smiles": "CCC(=O)O[C@H](CC(=O)O)C[N+](C)(C)C", "activity remaining": "107% (inactive)"}, {"smiles": "CN[C@@H]1C(O)[C@@H](O[C@@H]2[C@@H](O)[C@H](O[C@H]3OC(CN)=CC[C@H]3N)[C@@H](N)C[C@H]2N)OC[C@]1(C)O", "note": "(some centres not stated)", "activity remaining": "96.1% (inactive)"}, {"smiles": "O=C(COc1ccc(Cl)cc1)N1CCN(Cc2ccc3c(c2)OCO3)CC1", "activity remaining": "107% (inactive)"}, {"smiles": "O=c1c(O)c(-c2ccccc2)oc2ccc3occc3c12", "activity remaining": "104% (inactive)"}, {"smiles": "C[N+](C)(C)C[C@H](O)CC(=O)[O-]", "activity remaining": "100% (inactive)"}, {"smiles": "CC(C)CC1C(=O)N2CCC[C@H]2C2(O)O[C@](NC(=O)C3C=C4c5cccc6[nH]c(Br)c(c56)C[C@H]4N(C)C3)(C(C)C)C(=O)N12", "note": "(some centres not stated)", "activity remaining": "113% (inactive)"}, {"smiles": "Nc1ncnc2c1ncn2C1C[C@H](O)[C@@H](CO)O1", "note": "(some centres not stated)", "activity remaining": "125% (inactive)"}, {"smiles": "CNS(=O)(=O)Cc1ccc2[nH]cc(CCN(C)C)c2c1", "activity remaining": "115% (inactive)"}, {"smiles": "COc1cc(/C=C/C(=O)O)ccc1O", "activity remaining": "100% (inactive)"}, {"smiles": "COc1ccc(-c2coc3cc(O)ccc3c2=O)c(O)c1O", "activity remaining": "114% (inactive)"}, {"smiles": "CC(C)=CCCC(C)[C@@H]1CC[C@]2(C)C3=C(CC[C@@]12C)C1(C)CC[C@H](O)C(C)(C)C1CC3", "note": "(some centres not stated)", "activity remaining": "124% (inactive)"}, {"smiles": "C=C(C)C1Cc2c(ccc(C(=O)O)c2O)O1", "note": "(configuration not stated)", "activity remaining": "120% (inactive)"}, {"smiles": "CC(C)(C)NC[C@H](O)c1ccc(O)c(CO)c1", "activity remaining": "112% (inactive)"}, {"smiles": "C#CCCCCCCCCCCCC(O)CC(O)COC(C)=O", "note": "(configuration not stated)", "activity remaining": "109% (inactive)"}, {"smiles": "CC(=O)OC[C@H]1O[C@@H](Oc2cc(OC(C)=O)c3c(=O)cc(-c4ccc(OC(C)=O)cc4)oc3c2)[C@H](OC(C)=O)[C@@H](OC(C)=O)[C@@H]1OC(C)=O", "activity remaining": "92.5% (inactive)"}, {"smiles": "Cc1ccnc(NS(=O)(=O)c2ccc(N)cc2)n1", "activity remaining": "122% (inactive)"}, {"smiles": "COC(=O)CCC(C)[C@H]1CCC2C3C(C[C@H](O)[C@@]21C)[C@@]1(C)CC[C@@H](O)C[C@H]1C[C@H]3O", "note": "(some centres not stated)", "activity remaining": "105% (inactive)"}, {"smiles": "CC(=O)c1c(O)cc(O)cc1O", "activity remaining": "94.3% (inactive)"}, {"smiles": "CC(C)=CCCC1(C)C=Cc2c(O)c3c(c(CC=C(C)C)c2O1)OC12C(=CC4CC1C(C)(C)OC2(C/C=C(\\C)C(N)=O)C4=O)C3=O", "note": "(configuration not stated)", "activity remaining": "99.6% (inactive)"}, {"smiles": "COC(=O)/C(=C1\\OC(=O)C(c2ccccc2)C1=O)c1ccccc1", "note": "(configuration not stated)", "activity remaining": "106% (inactive)"}, {"smiles": "CC(=O)OC1CCC2(C)C(=CC=C3C2CCC2(C)C3CCC2C(C)/C=C/C(C)C(C)C)C1(C)C", "note": "(configuration not stated)", "activity remaining": "125% (inactive)"}, {"smiles": "O=c1c(O)cc([C@H]2Oc3cc(O)cc(O)c3C[C@H]2O)cc2c([C@H]3Oc4cc(O)cc(O)c4C[C@@H]3O)cc(O)c(O)c12", "activity remaining": "104% (inactive)"}, {"smiles": "CCCCCC1C(=O)CCC1CC(=O)O", "note": "(configuration not stated)", "activity remaining": "93.2% (inactive)"}, {"smiles": "CN[C@@H]1[C@H](O)[C@H](NC)[C@H]2O[C@@]3(O)C(=O)C[C@@H](C)O[C@H]3O[C@@H]2[C@H]1O", "activity remaining": "108% (inactive)"}, {"smiles": "Nc1ncnc2nc[nH]c12", "activity remaining": "105% (inactive)"}, {"smiles": "Cc1cc2nc3c(=O)[nH]c(=O)nc-3n(CC(O)C(O)C(O)CO)c2cc1C", "note": "(configuration not stated)", "activity remaining": "106% (inactive)"}]}]}
